# Out of some 220,000 compounds screened, about 16,000 (7.3%) were called active. Where a call stands in place of a potency, no number is given. About 25% were inconclusive and are not listed. The call rests on the fitted dose curve; in most records, active means well fitted inhibition curve with a large enough effect (not every such curve was filed as active); inconclusive means small, poorly fitted or top-dose-only effect, or another doubt; inactive means no such curve, though single readings can be large or run the other way. For the sample, actives were picked, then their nearest neighbours and some compounds at random.
# Target: Aldehyde dehydrogenase 1A1 (Homo sapiens) (UniProt P00352)
# Test: qHTS Assay for Inhibitors of Aldehyde Dehydrogenase 1 (ALDH1A1)
# Settings: Purified ALDH1A1, NADH fluorescence, propionaldehyde substrate; series mostly up to 75.3 µM
# Potency means the concentration at half of the fitted maximal effect.
# Sequence of Aldehyde dehydrogenase 1A1 (Homo sapiens) (P00352 whole entry, looked up): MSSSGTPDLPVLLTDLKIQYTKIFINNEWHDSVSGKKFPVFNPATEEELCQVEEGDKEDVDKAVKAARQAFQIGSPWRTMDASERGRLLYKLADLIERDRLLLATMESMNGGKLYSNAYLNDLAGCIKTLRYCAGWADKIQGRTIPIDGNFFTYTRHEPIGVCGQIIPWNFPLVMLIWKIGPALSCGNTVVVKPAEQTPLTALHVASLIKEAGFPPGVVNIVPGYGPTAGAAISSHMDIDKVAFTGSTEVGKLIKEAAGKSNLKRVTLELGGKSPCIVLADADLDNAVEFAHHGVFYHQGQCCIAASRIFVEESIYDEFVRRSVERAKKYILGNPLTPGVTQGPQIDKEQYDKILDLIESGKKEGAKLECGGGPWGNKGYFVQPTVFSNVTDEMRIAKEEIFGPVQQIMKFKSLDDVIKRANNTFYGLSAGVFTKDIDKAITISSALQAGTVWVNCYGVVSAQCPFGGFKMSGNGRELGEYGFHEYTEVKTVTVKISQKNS
SMILES,Potency,"activity, negative = inhibition"
Cc1ccc(S(=O)(=O)N(C)CC(=O)N2CCc3ccccc32)cc1,inactive,–
CCOc1ccc(NCCC(=O)c2ccc3c(c2)OCO3)cc1,0.631 µM (active),–
CCOC(=O)n1c(SCC(=O)N(CC)CC)nc2ccccc21,inactive,–
COc1ccc(CNC(=O)CCn2cccc2)cc1,inactive,–
C=CCN(c1ccccc1C(=O)NCC(=O)OCC)S(=O)(=O)c1ccc(C)cc1,inactive,–
O=C(OCc1ccccc1F)c1ccc2c(c1)OCCO2,inactive,–
O=C(Cc1ccccc1)NNS(=O)(=O)c1ccc([N+](=O)[O-])cc1,inactive,–
COc1ccc(/C=N/NC(=O)Nc2ccc3nsnc3c2)c(OC)c1,inactive,–
Cc1ccccc1CCN(CC(=O)NC1CCCCC1)C(=O)c1csnn1,inactive,–
COC(=O)CN1C(=O)C(O)=C(C(C)=O)C1c1ccc([N+](=O)[O-])cc1 (stereo not drawn),inactive,–
CC(=O)Nc1ccc(OCCC[n+]2cccc(C(=O)[O-])c2)cc1,inactive,–
NC(=O)Nc1ccccc1C(=O)NCCc1ccccc1,inactive,–
COC(=O)c1ccc(OCC(O)CN(CCO)CC(O)Cn2ccc3ccccc32)cc1 (stereo not drawn),inactive,–
Cc1ccccc1-n1nnnc1SCCCC(=O)c1ccc(F)cc1,0.0794 µM (active),–
Cc1nnc(SCC(N)=O)n1CC1CCCO1 (stereo not drawn),inactive,–
CCCCOc1ccc(C(=O)NCc2ccncc2)cc1,inactive,–
O=C(CSCc1ccc(Cl)cc1)N1CCCCC1,11.2 µM (active),–
O=[N+]([O-])c1cc(S(=O)(=O)CCCN2CCOCC2)ccc1F,inactive,–
Cc1c(C(=O)O)nnn1-c1nonc1N,inactive,–
CC(C)c1csc(CN2CCC(CO)(Cc3ccccc3)CC2)n1,inactive,–
COC(=O)COc1ccc(S(=O)(=O)N2CCOCC2)cc1,inactive,–
O=C(c1cccc(F)c1)N1CCC(O)(c2cccnc2)CC1,inactive,–
COc1ccc(-n2c(C)nc3c(cnn3-c3ccccc3)c2=O)cc1,inactive,–

SMILES,Potency,"activity, negative = inhibition"
CCCCN(C)CCNC(=O)CSCc1ccc(C)cc1,inactive,–
COC(=O)C1=C(N)Oc2c(oc(CO)cc2=O)C1c1c(F)cccc1Cl (stereo not drawn),inactive,–
COc1ccc(N2CCN(Cc3nnc(-c4ccccc4)o3)CC2)cc1,inactive,–
Cc1ccc(SCC(=O)Nc2ncc(C)s2)cc1,inactive,–
CCCn1c(=S)[nH]c2ccc(C(F)(F)F)cc21,17.8 µM (active),–
CC(=O)c1cccc(CN2CCC(CO)(Cc3ccccc3)CC2)c1,inactive,–
Cc1ccccc1-c1n[nH]c(=S)n1/N=C/c1ccc(-c2ccccc2Br)o1,14.1 µM (active),–
Cc1nnsc1C(=O)N/N=C/c1cccc(C(F)(F)F)c1,inactive,–
Cc1ncn(C23CC4CC(CC(O)(C4)C2)C3)n1,inactive,–
CCCCN1C(=S)NC[C@@H]1C(C)CC (stereo partly drawn),inactive,–
O=C(/C=N/O)Nc1ccccc1,inactive,–
CCOC(=O)C1CCCN(C(=O)CN(c2ccc(OC)cc2)S(=O)(=O)c2c(C)noc2C)C1 (stereo not drawn),inactive,–
Cn1cnc(C(F)(F)F)c1-c1ccc([N+](=O)[O-])cc1,inactive,–
COc1ccc(CNC(=O)C2CCN(S(C)(=O)=O)CC2)cc1,inactive,–
CC1CCC(NC(=O)C2c3ccccc3C(=O)N2Cc2ccc3c(c2)OCO3)CC1 (stereo not drawn),inactive,–
Cc1ccc(C(=O)Cn2cc([N+](=O)[O-])nc2C)cc1,inactive,–
COc1ccccc1NC(=O)CSc1nnc(Cn2nnc(-c3ccccc3)n2)n1-c1ccccc1,2.82 µM (active),–
Cc1c(C(=O)N2CCOCC2)[nH]c2ccc(OCc3ccccc3)cc12,inactive,–
CCOc1cccc(/C=N/N2C(=O)CSC2=S)c1O,7.08 µM (active),–
Cc1ccc(NC(=O)Cn2c(=O)n(CCC(=O)NC3CCN(Cc4ccccc4)CC3)c(=O)c3ccccc32)cc1,inactive,–
C/C(=N\OCC(=O)Nc1ccc(Br)cc1)c1cccs1,inactive,–
CC(NC(=O)c1ccc(N2CCNCC2)c([N+](=O)[O-])c1)C12CC3CC(CC(C3)C1)C2 (stereo not drawn),inactive,–
CCOC(=O)c1c(/N=C/C2C(=O)CC(C)(C)CC2=O)sc(C)c1C,2.24 µM (active),–

SMILES,Potency,"activity, negative = inhibition"
Cn1c(SCc2c(F)cccc2Cl)nnc1-c1cnccn1,12.6 µM (active),–
COc1ccc(C)cc1NC(=O)CCC(=O)Nc1nnc(C(F)(F)F)s1,inactive,–
Cc1ccc(N(C(=O)Cc2cccs2)C(C(=O)NCC2CCCO2)c2ccncc2)cc1 (stereo not drawn),inactive,–
CCOc1ccc2nc(/N=C/c3nc(-c4ccccc4)oc3O)sc2c1,inactive,–
CCN(CC)CCN1C(=O)C(=O)/C(=C(/O)c2ccccc2)C1c1ccccc1F (stereo not drawn),inactive,–
N/C(=N\S(=O)(=O)c1ccc(Cl)cc1)N1CCOCC1,inactive,–
CC(=O)N1CCN(CCN=CC2=C(O)CC(C)(C)CC2=O)CC1,inactive,–
CCC(C)Sc1nc2c(c(=O)[nH]c(=O)n2C)n1CC(O)COc1cccc2ccccc12 (stereo not drawn),25.1 µM (active),–
O=C(CSc1ncccn1)NCCc1ccccc1,inactive,–
Cc1ccc2nc(-c3ccccn3)cc(C(=O)Nc3ccc4c(c3)OCO4)c2c1,inactive,–
O=C(COC(=O)CNC(=O)c1ccccc1F)NCC(F)(F)F,inactive,–
C[C@H]1Cc2c(COc3ccccc3)nc3c(c2CO1)CN(C(=O)Nc1cccc(C#N)c1)CC3,–,-13.5% [at 13.5 µM] (inactive)
NS(=O)(=O)c1ccc(NC(=S)NC(=O)c2cccnc2)cc1,inactive,–
CS(=O)(=O)N(CC(=O)N/N=C/c1ccccn1)c1ccc(Oc2ccccc2)cc1,inactive,–
COc1cccc(-n2c(SCC(=O)NC3CCCCC3)nc3n[nH]c(C)c3c2=N)c1,20 µM (active),–
CCN(CC)CCNC(=O)c1sc2ncn(CC(=O)Nc3ccc(C)c(Cl)c3)c(=O)c2c1C,inactive,–
COc1ccc(OCC(=O)NCCc2ccc(S(N)(=O)=O)cc2)cc1,inactive,–
O=C(c1ccco1)N1CCC2(CC1)CCN(c1ncccn1)CC2,25.1 µM (active),–
CCC(=O)/C(=C(/O)c1ccccc1)c1nc2ccccc2[nH]1,inactive,–
O=C(Cc1ccccc1)NNC1CC(=O)N(c2ccc(Br)cc2)C1=O (stereo not drawn),inactive,–
COc1ccc(S(=O)(=O)N(C)CC(=O)N2CCCC2)cc1Cl,inactive,–
C=CCn1c(CCc2ccc(OC(C)C)cc2)n[nH]c1=S,inactive,–
Cc1ccc(-n2c(C)cc(/C=C(\C#N)C(=O)NCC3CCCO3)c2C)cc1 (stereo not drawn),3.16 µM (active),–

SMILES,Potency,"activity, negative = inhibition"
CC(/C=N/NC(=O)c1ccncc1)=C\c1ccco1,inactive,–
O=C(c1ccc2ccccc2n1)N1CCN(c2ccccc2Cl)CC1,inactive,–
CCc1ccc2c(c1)cc(CN(C(=S)Nc1ccccc1Cl)C1CC1)c1nnnn12,inactive,–
CSc1nnc2c(n1)OC(c1ccsc1)N(C(C)=O)c1ccccc1-2 (stereo not drawn),inactive,–
O=C(CSc1nnc(C2CC2)n1Cc1ccccc1)Nc1cccnc1Cl,inactive,–
CCOc1ccc(S(=O)(=O)NCC2CCCO2)cc1 (stereo not drawn),inactive,–
COC(=O)c1ccc(CSc2nncn2N)cc1,inactive,–
CCN1CCC(=NNC(=O)c2ccc(C)c([N+](=O)[O-])c2)CC1,4.47 µM (active),–
CCOc1ccc(C(=O)N(Cc2ccc(N(C)C)cc2)C2CCS(=O)(=O)C2)cc1 (stereo not drawn),12.6 µM (active),–
CCN1CCN(C(c2cccnc2)c2cc(Cl)c3cccnc3c2O)CC1 (stereo not drawn),1.78 µM (active),–
CC(=O)c1cccc(NC(=O)[C@@H](NC(N)=O)C(C)C)c1,inactive,–
Cc1cccc(NC(=O)CSc2nnc(-c3ccco3)o2)c1,inactive,–
Cc1[nH]c2ccccc2c1C(=O)COC(=O)C(C)C,inactive,–
O=C(CO/N=C/c1ccccc1OC(F)F)NC1CCCC1,inactive,–
O=C(Nc1ccc([N+](=O)[O-])cc1)C1(c2ccccc2)CCOCC1,inactive,–
O=C1c2ccccc2C(=O)N1CCC(O)C[N+](=O)[O-] (stereo not drawn),22.4 µM (active),–
CC(=O)C1=C(C)NC2=C(C(=O)CC(C)(C)C2)C1C (stereo not drawn),inactive,–
N=C1C(c2nc3ccccc3s2)=C(O)CN1NC(=O)c1ccc([N+](=O)[O-])cc1,1.78 µM (active),–
CCn1c(COc2ccccc2)nnc1SCC(=O)NCc1ccco1,inactive,–
Cc1ccc(S(=O)(=O)/N=C(\N)c2ccc(F)cc2)cc1,inactive,–
CCOc1cc(C2C(C(=O)OC(C)C)=C(C)NC3=C2C(=O)CCC3)cc([N+](=O)[O-])c1O (stereo not drawn),inactive,–
Oc1cccc(C2c3[nH]c4ccccc4c3CCN2Cc2cnn(-c3ccccc3)c2)c1 (stereo not drawn),inactive,–
COc1ccc(/C(O)=C2/C(=O)C(=O)N(CC3CCCO3)C2c2ccc(OC)c(OC)c2)cc1 (stereo not drawn),inactive,–

SMILES,Potency,"activity, negative = inhibition"
O=C(CC12CC3CC(CC(C3)C1)C2)NCc1ccco1,inactive,–
COc1cccc(CC(=O)N2CCc3nc(COc4ccccc4)c4c(c3C2)CO[C@@H](C)C4)c1,–,6.69% [at 13.5 µM] (inactive)
CC(OC(=O)CNS(=O)(=O)/C=C/c1ccccc1)C(=O)Nc1ccc(S(=O)(=O)N2CCCC2)cc1 (stereo not drawn),1.26 µM (active),–
COc1ccc(S(=O)(=O)NC(C)C(=O)Nc2cccc([N+](=O)[O-])c2)cc1 (stereo not drawn),inactive,–
Cc1ccccc1CC1(CO)CCCN(Cc2ccc3c(c2)OCCO3)C1 (stereo not drawn),inactive,–
Cc1nc(-c2ccccc2)sc1C(=O)/C=C/c1ccccc1,3.55 µM (active),–
CN(C)CCCSc1ccccc1NC(=O)/C=C/c1ccccc1,inactive,–
COc1ccc(S(=O)(=O)N2CCCCC2)cc1Br,inactive,–
COc1ccccc1OCCC(=O)OCC(=O)NCc1ccccc1,inactive,–
CS(=O)(=O)c1ccc2nc(NC(=O)CN3CCCCCC3)sc2c1,inactive,–
CCN(CC)CCNS(=O)(=O)c1ccc(/C=C/C(=O)O)cc1,inactive,–
C/C(N)=C(/C#N)C(=O)COC(=O)CNS(=O)(=O)c1ccc(C)cc1,inactive,–
O=S(=O)(Nc1ncccn1)c1ccc(NS(=O)(=O)c2cccc(Cl)c2Cl)cc1,inactive,–
Cc1cc(C)cc(NC(=O)N2CCCCCCC2)c1,inactive,–
O=C(Nc1ccccc1C(F)(F)F)c1cc(-c2ccc(O)cc2)on1,inactive,–
Cc1cccc(NC(=S)NCCN(C2CCCCC2)C2CCCC2)c1,inactive,–
C/C(CC1CC(C)(C)OC1=O)=N/Nc1nc(-c2ccccc2)cs1 (stereo not drawn),7.94 µM (active),–
CC(C)(C)N(CC#CCC(O)(c1ccccc1)C1CCCC1)CCO (stereo not drawn),inactive,–
Cc1ccc(-n2c(O)c(C=Nc3ccc(S(=O)(=O)Nc4ncccn4)cc3)c3ccccc3c2=O)cc1C,inactive,–
Cc1cc(-c2nnc(CCC(=O)NC(c3ccccc3)c3ccccc3)o2)no1,inactive,–
Cn1c(CO)cnc1SCc1ccccc1,inactive,–
